Results on eight molecules are retold here after ChEMBL document CHEMBL3988442, “University of Dundee, Small-Polar-MMV Screening Library” (2021).

Holding throughout (parameters): scale not given: direction of the effect not stated beside the values
The target of assay [1] is Protein translocase subunit SecA (Escherichia coli (strain K12)) (UniProt P10408). As to the kind of experiment: Assay to Identify E. coli SecA ATPase Inhibitors. Format: functional. The note with it: 30 µM.
Assay [2] has as its target T1, Ubiquitin-activating enzyme e1, putative (Leishmania donovani (strain BPK282A1)) (UniProt E9BSI1).
T1 sequence (whole entry): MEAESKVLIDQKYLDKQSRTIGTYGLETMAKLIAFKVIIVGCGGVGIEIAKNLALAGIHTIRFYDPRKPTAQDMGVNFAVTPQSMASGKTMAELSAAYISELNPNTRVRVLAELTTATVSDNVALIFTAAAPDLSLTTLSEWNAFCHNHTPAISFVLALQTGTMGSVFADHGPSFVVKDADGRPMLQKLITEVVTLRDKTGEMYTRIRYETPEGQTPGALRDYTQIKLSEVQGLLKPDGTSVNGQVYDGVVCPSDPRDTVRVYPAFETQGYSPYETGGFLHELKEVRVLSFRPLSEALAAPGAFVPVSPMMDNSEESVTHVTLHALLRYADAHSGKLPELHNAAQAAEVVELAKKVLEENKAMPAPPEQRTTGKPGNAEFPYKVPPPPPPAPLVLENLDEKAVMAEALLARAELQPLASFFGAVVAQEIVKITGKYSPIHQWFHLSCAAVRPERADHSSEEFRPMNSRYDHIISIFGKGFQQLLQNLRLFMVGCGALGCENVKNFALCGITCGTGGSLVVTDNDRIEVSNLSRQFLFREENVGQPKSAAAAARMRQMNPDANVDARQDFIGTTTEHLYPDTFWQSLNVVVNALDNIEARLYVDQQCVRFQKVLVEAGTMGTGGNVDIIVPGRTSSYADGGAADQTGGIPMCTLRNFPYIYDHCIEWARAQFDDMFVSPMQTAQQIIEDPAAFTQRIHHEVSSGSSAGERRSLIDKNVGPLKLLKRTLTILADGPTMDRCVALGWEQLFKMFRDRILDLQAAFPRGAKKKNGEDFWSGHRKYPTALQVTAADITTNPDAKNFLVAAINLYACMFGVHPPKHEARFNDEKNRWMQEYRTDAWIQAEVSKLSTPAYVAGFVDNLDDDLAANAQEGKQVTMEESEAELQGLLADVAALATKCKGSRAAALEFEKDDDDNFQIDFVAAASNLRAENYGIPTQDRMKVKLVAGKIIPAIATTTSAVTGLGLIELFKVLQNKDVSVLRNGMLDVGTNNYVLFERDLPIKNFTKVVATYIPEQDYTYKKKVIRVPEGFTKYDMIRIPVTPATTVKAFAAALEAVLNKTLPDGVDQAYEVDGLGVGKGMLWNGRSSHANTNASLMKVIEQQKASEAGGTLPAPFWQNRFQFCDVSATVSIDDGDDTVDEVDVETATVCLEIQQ
As to the kind of experiment: Leishmania donovani Ubiquitin Activating Enzyme (LdE1). To be noted: 30 µM. It is filed as functional.

Assay [3] deals with AMP-activated protein kinase, AMPK (Homo sapiens) (UniProt P54646+O43741+P54619+Q9UGJ0+Q9Y478+Q13131+Q9UGI9). As to the kind of experiment: AMP-dependent Kinase enzyme assay. An in vitro enzyme assay that detects ADP turnover that is directly proportional to AMPK activity. This uses naive AMPK that is activated during the assay with MK-8722. It is filed as functional. To be noted: 30 µM.

In assay [4] the target is Sialic acid-binding Ig-like lectin 9 (Homo sapiens) (UniProt Q9Y336). As to the kind of experiment: Hs-Siglec9 ALPHAscreen SOP 20170721. To be noted: 10 µM. Background: In Alpha technology, singlet oxygen from a donor bead excites a nearby acceptor bead.
Sialic acid-binding Ig-like lectin 9 (Homo sapiens), sequence (Q9Y336 whole entry): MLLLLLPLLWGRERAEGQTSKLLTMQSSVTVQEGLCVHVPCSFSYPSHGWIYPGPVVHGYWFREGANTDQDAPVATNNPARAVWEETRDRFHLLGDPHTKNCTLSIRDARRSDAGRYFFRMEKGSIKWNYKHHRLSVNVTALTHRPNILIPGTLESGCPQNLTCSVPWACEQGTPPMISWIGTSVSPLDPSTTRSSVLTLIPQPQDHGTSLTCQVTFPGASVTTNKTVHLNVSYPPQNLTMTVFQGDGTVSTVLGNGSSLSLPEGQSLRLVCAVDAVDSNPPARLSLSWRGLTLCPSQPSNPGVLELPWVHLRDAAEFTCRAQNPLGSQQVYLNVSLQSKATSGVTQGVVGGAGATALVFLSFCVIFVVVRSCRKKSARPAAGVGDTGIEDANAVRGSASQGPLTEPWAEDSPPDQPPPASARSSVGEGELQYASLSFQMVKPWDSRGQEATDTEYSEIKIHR
The subject of assay [5] is Trypanosoma cruzi. As to the kind of experiment: Trypanosoma cruzi phosphomannomutase and mannose-1-phosphate guanylyltransferase assay. Format: functional. To be noted: 10 µM.
Assay [6] concerns the target T2, Arginase-2, mitochondrial (Homo sapiens) (UniProt P78540).
T2 sequence (whole entry): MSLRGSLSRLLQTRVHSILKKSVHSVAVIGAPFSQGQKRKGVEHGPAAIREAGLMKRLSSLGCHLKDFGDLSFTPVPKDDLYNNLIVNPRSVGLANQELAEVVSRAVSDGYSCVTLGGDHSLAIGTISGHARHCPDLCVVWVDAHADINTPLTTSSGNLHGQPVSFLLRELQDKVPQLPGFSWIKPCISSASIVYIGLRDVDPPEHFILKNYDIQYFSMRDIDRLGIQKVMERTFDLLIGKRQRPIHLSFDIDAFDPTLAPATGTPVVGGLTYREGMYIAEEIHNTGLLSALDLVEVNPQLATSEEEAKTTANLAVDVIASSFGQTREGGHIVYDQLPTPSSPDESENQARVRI
The assay can be described thus: in vitro enzyme assay to detect the production of urea directly proportional to the activity of Arginase II. Also: in the data most compounds retested in dose-response had high values. Format: functional. The note with it: 33.3 µM.

Assay [7] deals with T3, Proteasome subunit beta (Trypanosoma cruzi) (UniProt O96673).
T3 sequence (whole entry): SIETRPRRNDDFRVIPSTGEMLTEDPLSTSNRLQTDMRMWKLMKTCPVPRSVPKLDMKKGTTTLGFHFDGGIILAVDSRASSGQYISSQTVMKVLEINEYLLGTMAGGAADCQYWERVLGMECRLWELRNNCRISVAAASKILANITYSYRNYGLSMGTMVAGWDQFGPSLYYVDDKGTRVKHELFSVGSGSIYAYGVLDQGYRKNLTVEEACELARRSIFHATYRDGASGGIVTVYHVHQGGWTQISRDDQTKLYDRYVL
The assay can be described thus: Trypanosoma cruzi proteasome chymotrypsin-like activity (TcProtChymo) assay. Also: in the data most compounds retested in dose-response had high values. It is filed as functional. The note with it: 9.37 µM.

Assay [8] is filed under the species Homo sapiens. The assay can be described thus: To identify inhibition of the IFN signalling (Jak-Stat) pathway via expression of an eGFP reporter gene under the control of an IFN-stimulated response element (ISRE) containing MxA promoter. It is filed as functional. To be noted: 30 µM. In general terms: A reporter such as luciferase makes a cellular process visible.

In assay [9] the target is T4, Tyrosyl-tRNA synthetase, putative (Trypanosoma cruzi (strain CL Brener)) (UniProt Q4DSP6).
T4 sequence (whole entry): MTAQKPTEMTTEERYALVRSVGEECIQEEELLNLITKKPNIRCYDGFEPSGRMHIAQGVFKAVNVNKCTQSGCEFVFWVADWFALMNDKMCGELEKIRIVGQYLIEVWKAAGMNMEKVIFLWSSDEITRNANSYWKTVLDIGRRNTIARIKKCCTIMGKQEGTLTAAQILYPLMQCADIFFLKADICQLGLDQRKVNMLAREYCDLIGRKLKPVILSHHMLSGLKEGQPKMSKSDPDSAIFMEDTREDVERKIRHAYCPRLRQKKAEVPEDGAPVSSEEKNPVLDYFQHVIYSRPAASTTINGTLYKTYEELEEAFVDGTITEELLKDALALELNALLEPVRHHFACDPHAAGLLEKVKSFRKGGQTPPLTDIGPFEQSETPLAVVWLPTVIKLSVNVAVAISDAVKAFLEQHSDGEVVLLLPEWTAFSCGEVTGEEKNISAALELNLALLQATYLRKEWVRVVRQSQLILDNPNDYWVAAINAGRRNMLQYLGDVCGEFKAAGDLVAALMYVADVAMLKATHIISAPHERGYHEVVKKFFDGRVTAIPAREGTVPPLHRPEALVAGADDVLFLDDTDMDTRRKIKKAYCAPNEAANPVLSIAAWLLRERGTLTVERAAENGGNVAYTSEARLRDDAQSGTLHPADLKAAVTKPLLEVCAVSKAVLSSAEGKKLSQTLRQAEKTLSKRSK
As to the kind of experiment: Trypanosoma cruzi tyrosyl tRNA synthetase (TcYRS) _High Tyrosine SOP. Also: in the data most compounds retested in dose-response had high values. The note with it: 30 µM. Format: functional.

Assay [10] has as its target T4, Tyrosyl-tRNA synthetase, putative (Trypanosoma cruzi (strain CL Brener)). As to the kind of experiment: Trypanosoma cruzi tyrosyl tRNA synthetase (TcYRS) SOP. Format: functional. The note with it: 30 µM.
For assay [11], the target named is Chromo domain-containing protein 1 (Saccharomyces cerevisiae (strain ATCC 204508 / S288c) (Baker's yeast)) (UniProt P32657). As to the kind of experiment: ScCHD-1 Enzyme Inhibition Assay. Also: in the data most compounds retested in dose-response had high values. The note with it: 30 µM. Format: functional.
Chromo domain-containing protein 1 (Saccharomyces cerevisiae (strain ATCC 204508 / S288c) (Baker's yeast)), sequence (P32657 whole entry, the tested form may be a part): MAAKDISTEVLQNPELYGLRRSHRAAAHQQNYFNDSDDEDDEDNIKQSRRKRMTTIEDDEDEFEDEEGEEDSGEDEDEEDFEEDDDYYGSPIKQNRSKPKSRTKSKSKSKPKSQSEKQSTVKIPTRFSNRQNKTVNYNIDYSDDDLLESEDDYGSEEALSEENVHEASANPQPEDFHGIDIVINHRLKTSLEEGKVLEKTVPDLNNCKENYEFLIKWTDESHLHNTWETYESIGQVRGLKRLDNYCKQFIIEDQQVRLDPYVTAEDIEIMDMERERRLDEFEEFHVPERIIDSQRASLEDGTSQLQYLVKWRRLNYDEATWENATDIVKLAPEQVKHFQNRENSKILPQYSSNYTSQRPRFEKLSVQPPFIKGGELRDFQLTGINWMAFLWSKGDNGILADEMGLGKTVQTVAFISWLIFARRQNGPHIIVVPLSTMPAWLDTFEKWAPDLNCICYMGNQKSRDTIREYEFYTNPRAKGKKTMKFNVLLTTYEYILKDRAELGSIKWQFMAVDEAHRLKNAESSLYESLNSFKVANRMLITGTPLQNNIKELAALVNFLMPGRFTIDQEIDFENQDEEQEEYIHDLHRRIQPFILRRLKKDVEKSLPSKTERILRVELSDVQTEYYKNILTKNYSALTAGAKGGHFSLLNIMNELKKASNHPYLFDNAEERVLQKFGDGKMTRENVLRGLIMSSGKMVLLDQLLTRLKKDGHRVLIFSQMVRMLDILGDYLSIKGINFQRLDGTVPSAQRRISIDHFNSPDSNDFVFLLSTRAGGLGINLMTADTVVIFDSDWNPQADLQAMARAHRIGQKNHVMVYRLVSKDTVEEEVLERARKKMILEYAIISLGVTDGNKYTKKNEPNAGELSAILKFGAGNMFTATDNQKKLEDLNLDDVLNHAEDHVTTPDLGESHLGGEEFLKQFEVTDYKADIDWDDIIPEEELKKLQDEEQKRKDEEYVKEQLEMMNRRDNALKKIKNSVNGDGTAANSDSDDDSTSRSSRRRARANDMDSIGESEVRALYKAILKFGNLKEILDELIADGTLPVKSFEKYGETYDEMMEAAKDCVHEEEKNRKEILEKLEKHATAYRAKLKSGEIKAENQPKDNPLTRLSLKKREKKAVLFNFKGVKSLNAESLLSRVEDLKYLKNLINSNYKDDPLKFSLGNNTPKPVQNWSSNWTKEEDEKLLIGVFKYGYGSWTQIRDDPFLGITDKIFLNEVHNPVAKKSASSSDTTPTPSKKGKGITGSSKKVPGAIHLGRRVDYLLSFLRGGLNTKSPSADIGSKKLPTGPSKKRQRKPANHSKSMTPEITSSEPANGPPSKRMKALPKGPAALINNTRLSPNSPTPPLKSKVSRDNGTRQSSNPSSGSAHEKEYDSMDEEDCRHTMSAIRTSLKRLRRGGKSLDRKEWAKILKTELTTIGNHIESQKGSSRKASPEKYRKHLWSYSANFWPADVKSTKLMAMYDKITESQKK

For some of these results: Results with a measured potency or affinity are listed apart.

Protein translocase subunit SecA (Escherichia coli (strain K12)), sequence (P10408 whole entry): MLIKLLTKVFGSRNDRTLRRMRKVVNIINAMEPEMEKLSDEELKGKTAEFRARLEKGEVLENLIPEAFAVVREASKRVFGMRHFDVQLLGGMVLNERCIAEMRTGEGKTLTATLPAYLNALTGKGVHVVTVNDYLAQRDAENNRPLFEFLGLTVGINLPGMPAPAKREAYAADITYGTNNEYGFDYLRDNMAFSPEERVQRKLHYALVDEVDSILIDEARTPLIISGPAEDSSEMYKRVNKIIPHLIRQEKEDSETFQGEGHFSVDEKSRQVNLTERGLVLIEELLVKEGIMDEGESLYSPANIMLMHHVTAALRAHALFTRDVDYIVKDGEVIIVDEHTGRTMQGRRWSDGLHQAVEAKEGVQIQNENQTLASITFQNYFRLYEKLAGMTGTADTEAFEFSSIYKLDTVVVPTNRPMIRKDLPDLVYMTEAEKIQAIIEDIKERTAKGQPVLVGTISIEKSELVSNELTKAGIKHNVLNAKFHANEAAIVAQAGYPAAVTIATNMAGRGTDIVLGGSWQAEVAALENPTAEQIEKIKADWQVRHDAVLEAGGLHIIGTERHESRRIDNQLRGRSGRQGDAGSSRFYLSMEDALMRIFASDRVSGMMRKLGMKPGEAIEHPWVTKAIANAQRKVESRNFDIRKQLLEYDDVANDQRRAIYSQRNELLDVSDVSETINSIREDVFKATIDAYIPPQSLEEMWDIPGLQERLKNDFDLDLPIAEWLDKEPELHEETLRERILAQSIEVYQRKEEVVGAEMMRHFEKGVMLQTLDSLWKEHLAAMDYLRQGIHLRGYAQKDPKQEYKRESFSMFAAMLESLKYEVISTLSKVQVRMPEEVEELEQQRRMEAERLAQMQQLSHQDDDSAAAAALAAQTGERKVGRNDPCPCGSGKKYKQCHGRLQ

As to `CC(NC(=O)N(C)Cc1ccc(Cl)s1)c1ccccn1` (stereo not drawn), the Percent Effect is -2.39% in assay [1]; 13.9% in [2]; 9.06% in assay [3]; -0.224% in [4]; 0.308% in assay [5]; 1.07% in assay [6]. The Percent Effect in [7] is 6.86%; in [8], 14.4%; in [9] it was 3.12%; in assay [10], 12.7%; in [11] it was -14.9%.
`CCC1=N[C@@]2(CC[C@@H]3CN(Cc4ccc(Cl)cc4)C[C@@H]32)C(=O)N1C`: the Percent Effect in [1] is -4.15%; in assay [2], 2.7%; in assay [3] it was 3.53%; in assay [4], 4.31%; in assay [5] it was -0.0978%; in assay [6] it was -13.1%. Also, the Percent Effect in [7] is 16.4%; in assay [8] it was 14.7%; in assay [9], 0%; in [10] it was 2.56%; in assay [11] it was 2.84%.
Regarding `O=C(c1cc[nH]n1)N1CCC(Nc2cccnn2)CC1`, the Percent Effect in assay [1] is -5.6%; in [2], 7.79%; in assay [3], 1.01%; in assay [4], -11.8%; in assay [5], 8.52%; in [6], -2.74%. Further, the Percent Effect in assay [7] is 9.62%; in [8] it was 5.31%; in [9], 6.67%; in assay [10], 11.8%; in [11] it was -18.4%.
With `O=C(CCN1CCCC1C1CCCCC1)N1CCc2sccc2C1` (stereo not drawn), the Percent Effect is -3.42% in [1]; -48.6% in assay [2]; 11.2% in assay [3]; -0.447% in [4]; 5.75% in [5]; -5.21% in assay [6]. The Percent Effect in assay [7] was -0.18%; in assay [8], -25.7%; in assay [9], 14.3%; in assay [10], 11.1%; in assay [11] it was 10.3%.
Turning to `COc1c(C2CCCN2CC(=O)Nc2nc(C)cs2)c(C)nn1C` (stereo not drawn), the Percent Effect in assay [1] was -0.196%; in assay [2], -5.41%; in assay [3], -8.37%; in assay [4] it was 10.3%; in assay [5], 4.74%; in [6], 1.29%. Also, the Percent Effect stood at 5.03% in assay [7]; 5.63% in assay [8]; 4.95% in assay [9]; 6.1% in assay [10]; 0.0954% in [11].
With `Cc1cnn(CC2CCCN2Cc2nc3ccccc3nc2C)c1` (stereo not drawn), the Percent Effect is -2.22% in assay [1]; 0% in [2]; 0.154% in assay [3]; 1.31% in assay [4]; 4.41% in assay [5]; 1.47% in [6]. Besides, the Percent Effect is 10.4% in [7]; 9.09% in assay [8]; 0% in [9]; 7.06% in [10]; -12.8% in assay [11].
For `CN1CCN(C(=O)[C@@H]2CCO[C@@H]3CCN(c4ncccn4)C[C@@H]32)CC1`, the Percent Effect in assay [1] was -0.254%; in assay [2] it was 13.3%; in assay [3], 0.0211%; in assay [4], 0.601%; in assay [5] it was 2.7%; in [6], -48.9%. Moreover, the Percent Effect in [7] was 8.21%; in [8], -18.8%; in assay [9] it was 7.29%; in assay [10], 17.5%; in assay [11] it was -7.16%.
As to `COc1ccc(OC)c(NC(=O)c2nc3ccccc3n(C)c2=O)c1`, the Percent Effect in assay [1] is 1.79%; in [2] it was -15.6%; in assay [3] it was 3.42%; in assay [4], -2.14%; in [5], 0.888%; in assay [6], 3.23%. The Percent Effect is 9.22% in [7]; 3.54% in assay [8]; 1.06% in assay [9]; 14.1% in assay [10]; -7.41% in assay [11].
